High-throughput results: PubChem BioAssay, Johns Hopkins Ion Channel Center
Compounds with a hit are over-represented: about 1.6% of the library has one in this group of screens.
KCNQ2 block = rat KCNQ2 potassium channel inhibitors, primary screen, cell-based, CHO-K1, FluxOR thallium flux, B-score. Potassium voltage-gated channel subfamily KQT member 2 (Rattus norvegicus), O88943. 20 min; stronger effect = lower value. B-score at 10 µM. 310,000 tested, 1.1% active;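 active = fluorescence ratio B-score at most minus 3 library SDs, with starting brightness B-score within 2 library SDs, cut at about -5.5 in these data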
Target sequence (O88943 whole entry, looked up): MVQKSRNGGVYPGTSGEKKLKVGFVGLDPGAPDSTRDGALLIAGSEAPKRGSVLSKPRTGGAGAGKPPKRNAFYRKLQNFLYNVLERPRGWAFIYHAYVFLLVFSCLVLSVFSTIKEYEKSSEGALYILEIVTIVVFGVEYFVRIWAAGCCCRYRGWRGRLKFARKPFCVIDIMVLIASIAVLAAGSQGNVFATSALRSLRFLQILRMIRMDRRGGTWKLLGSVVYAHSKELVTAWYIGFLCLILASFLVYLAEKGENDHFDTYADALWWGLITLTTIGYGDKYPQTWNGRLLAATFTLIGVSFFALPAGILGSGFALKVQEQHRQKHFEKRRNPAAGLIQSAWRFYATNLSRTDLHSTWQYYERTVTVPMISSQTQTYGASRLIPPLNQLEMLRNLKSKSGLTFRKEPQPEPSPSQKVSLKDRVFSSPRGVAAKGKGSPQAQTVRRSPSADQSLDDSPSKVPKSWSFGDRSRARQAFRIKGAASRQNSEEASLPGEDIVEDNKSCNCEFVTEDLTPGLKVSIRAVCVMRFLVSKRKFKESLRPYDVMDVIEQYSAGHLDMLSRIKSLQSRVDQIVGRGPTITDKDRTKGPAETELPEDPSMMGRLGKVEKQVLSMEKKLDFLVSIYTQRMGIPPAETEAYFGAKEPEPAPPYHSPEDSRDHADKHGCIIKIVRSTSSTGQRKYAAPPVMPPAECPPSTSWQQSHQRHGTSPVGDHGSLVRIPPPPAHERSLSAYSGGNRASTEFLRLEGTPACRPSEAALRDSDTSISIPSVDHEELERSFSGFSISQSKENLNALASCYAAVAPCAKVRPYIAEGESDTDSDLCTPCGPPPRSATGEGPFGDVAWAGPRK
KCNQ2 enhance = potentiators of rat KCNQ2 potassium channel; Potassium voltage-gated channel subfamily KQT member 2 (Rattus norvegicus), O88943; CHO-K1 KCNQ2, FluxOR thallium flux fluorescence; stronger effect = higher value; B-score at 10 µM; 310,000 tested, 0.54% active; AID 2239, 2010;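 active = fluorescence ratio B-score at least 3 SD of library B-scores, with initial fluorescence B-score within 3 of them, cut at about 5.3 in these data; same plate scores as AID 2156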;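 note: B-score of peak minus minimum over baseline fluorescence ratio after K+ and Tl+ stimulus; positive B-score means potentiation of KCNQ2 with more thallium influx and brighter signal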
Active calls of the source: *; i = inactive; x = no result given.

SMILES	KCNQ2 block	KCNQ2 enhance
Cc1cc(NC(=O)CSc2nnc(CNC(=O)c3ccc(C(C)(C)C)cc3)o2)no1	-6.4*	-6.4
COc1ccc(Cl)cc1NC(=O)c1nnn(CC(=O)Nc2ccc3c(c2)OCO3)c1N	i	0.33
O=[N+]([O-])c1ccc(NNS(=O)(=O)c2cc(Cl)ccc2Cl)nc1	i	1.4
Cc1ccc(Nc2ncc3c(n2)CC(C)(C)CC3=O)cc1	i	x
Cc1ccc(N(CCC(=O)O)S(=O)(=O)c2ccccc2)cc1	i	0.81
Cc1ccc(CN2CCN(Cc3ccc(O)cc3)CC2CCO)o1 (configuration not stated)	i	x
O=C(O)CSCC(=O)N1CCN(Cc2ccc3c(c2)OCO3)CC1	i	0.55
COc1ccccc1CNC(=O)COC(=O)c1n[nH]c2ccccc12	-5.9*	-5.9
CCOC(=O)c1c(NC(=S)NC)sc2c1CC(C)(C)SC2	i	11*
CCc1ccc(Sc2cc(C(=O)NCCN3CCOCC3)c3ccccc3n2)cc1	-5.7*	-5.7
O=C(NCCOC12CC3CC(CC(C3)C1)C2)c1cccc(Br)c1	-7.2*	-7.2
Cc1ccc(NC(=O)C2COc3ccccc3O2)cc1C (configuration not stated)	i	x
O=C(COC(=O)Cc1ccc(Cl)cc1)Nc1ccc(OC(F)F)cc1	i	x
O=C(O)CC(Cc1ccc(Br)cc1)C(=O)Nc1ccccc1 (configuration not stated)	i	0.52
CCOc1cc(/C=N/NS(=O)(=O)c2ccccc2)ccc1OS(=O)(=O)c1ccc(C)cc1	i	x
Cc1cccc(OCc2nnc(SCC(=O)N(C(C)C)C(C)C)n2Cc2ccco2)c1C	-7.7*	-7.7
COc1ccc([C@@H]2COc3c(ccc4c3C=CC(C)(C)O4)C2)c(OC)c1	-6.3*	-6.3
CCOC(=O)N/N=C\c1ccc([N+](=O)[O-])o1	i	x
Cc1ccc(Sc2c(CO)c(-c3ccccc3)nn2C)cc1	i	x
C=CCn1c(SCC(C)=O)nc2scc(-c3ccc(C)o3)c2c1=O	i	x
CSc1ccc(S(=O)(=O)NCc2ccccc2C)cc1	-6.1*	-6.1
Cc1cc(C(=O)c2ccccc2)c(NC(=O)CCl)s1	i	x
OC12CC3C[C@H](C1)C(N1CCOCC1)[C@@H](C3)C2 (some centres not stated)	i	0.69
O=[N+]([O-])c1cccc(-c2nnc(-c3ccccc3F)o2)c1	i	x
Oc1ccccc1Cc1c(O)ccc2ccccc12	i	x
SMILES	KCNQ2 block	KCNQ2 enhance
O=C(NCc1ccccc1)c1cccc(COc2cc(Cl)ccc2Cl)c1	i	x
COc1ccccc1N1CCN(Cc2nc(N)nc(Nc3ccc(C)c(Cl)c3)n2)CC1	i	8.9*
CCCCCCC1(C)NC(=S)N(c2ccccc2)N1 (configuration not stated)	i	x
CCOC(=O)C1CCN(C(=O)c2ccc(OCC(=O)Nc3cccc(C(F)(F)F)c3)cc2)CC1	-6.5*	-6.5
CC(C)Cn1nc(NS(=O)(=O)c2cccc3nonc23)c2cc3ccccc3nc21	i	x
O=C(Nc1cccc([N+](=O)[O-])c1)Nc1cnccn1	i	1.1
CC(C)Cn1c(-c2cc([N+](=O)[O-])ccc2Cl)nc2c1c(=O)[nH]c(=O)n2Cc1ccccc1	i	7.4*
Cc1cccc(-c2nc(CNC(=O)c3ccco3)cs2)c1	i	2
O=c1c(Br)c(N2CCCCC2)cnn1-c1ccccc1	i	0.08
S=c1[nH]c2ccc(Cl)cc2s1	i	21*
O=C(COC(=O)c1cc(=O)[nH]c(=O)[nH]1)Nc1cccc(S(=O)(=O)N2CCOCC2)c1	i	0.03
O=C(CC12CC3CC(CC(C3)C1)C2)N/N=C/c1ccc([N+](=O)[O-])o1	i	16*
CC(C)c1ccc(C(=O)N(c2ccccn2)C(C)c2ccco2)cc1 (configuration not stated)	i	x
COc1ccc(C)cc1NC(=O)CN1CCCN(S(=O)(=O)c2ccc(Br)cc2)CC1	i	x
Cc1ccnc(NC(=O)c2cccc(S(=O)(=O)N3CCCc4ccccc43)c2)c1	i	x
CC(C)(C)NC(=O)C(=O)NNC(=O)COc1ccc(Br)cc1	i	6.2*
